Test [1] in a line: optical density shifts of acrAB sulA E. coli – strain DRC41, OD650, 48 h, E. coli filamentation inducer project, primary screen (AID 1152).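 Further: E. coli MC1000 strain DRC41 lacking acrAB efflux pump and sulA.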 The note with it: higher = more signal, called active from +8 up or from −8 down.
Test [2] can be described thus: probe aLefty1 binding on compound microarray – biochemical, small-molecule microarray, 635/667 nm fluorescence, primary screen (AID 1153).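 Further: score merges spot fluorescence with signal-to-noise ratio from the scanned slide images.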 Particulars: higher = more signal.
The nature of test [3]: plasmodial surface anion channel blockers, osmotic lysis – cell-based, P. falciparum Indochina, OD700, 1 h, primary screen (AID 1154). Particulars: P. falciparum Indochina infected RBC osmotic lysis, higher = more signal, called active from +8 up or from −8 down.
A short description of test [4]: plasmodial surface anion channel blockers, osmotic lysis – cell-based, P. falciparum Indochina, OD700, 2 h, primary screen (AID 1155).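 Further: lysis reports solute entry through the parasite surface anion channel PSAC.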 Particulars: P. falciparum Indochina infected erythrocytes, higher = more signal, called active from +8 up or from −8 down.
A short description of test [5]: changes in parasitized red cell lysis, either direction – P. falciparum Indochina, OD700, 3 h, PSAC antagonist project, primary screen (AID 1156). The note with it: P. falciparum-infected erythrocytes, osmotic lysis, higher = more signal, called active from +8 up or from −8 down.
Test [6] can be described thus: plasmodial surface anion channel blockers, osmotic lysis – cell-based, P. falciparum Indochina, OD700, 18 h, primary screen (AID 1157). Particulars: P. falciparum Indochina infected erythrocytes, osmotic lysis OD700, 18 h; higher = more signal, called active from +8 up or from −8 down.
Test [7] in a line: S6 kinase pathway phospho-S6 level changes – cell-based, A549, cytoblot, luminescence, serum-stimulated, primary screen (AID 1158).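 Further: serum-stimulated A549 lung adenocarcinoma cells; signal is phosphorylated S6 detected by cytoblot immunostaining with HRP secondary.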 Particulars: 5 h, higher = more signal.
Test [8] addresses NADPH oxidase 2 (Homo sapiens) (UniProt P04839). Nature of the test: compounds shifting NOX2 Amplex Red fluorescence – cell-based, HEK293-NOX2, PMA-stimulated, NOX inhibitor project, primary screen (AID 1159). Further: test concentration not given here. Particulars: 45 min, higher = more signal, called active from +8 up or from −8 down.
Test [9] has as its target NADPH oxidase 4 (Homo sapiens) (UniProt Q9NPH5). The test is described as follows: compounds shifting NOX4 Amplex Red fluorescence – cell-based, HEK293-NOX4, tetracycline-induced, NOX inhibitor project, primary screen (AID 1160). Particulars: HEK293-NOX4, Amplex Red H2O2 fluorescence, 45 min; higher = more signal, called active from +8 up or from −8 down.
Test [10] concerns the target NADPH oxidase 5 (Homo sapiens) (UniProt Q96PH1). The test is described as follows: compounds shifting NOX5 Amplex Red fluorescence – cell-based, HEK293-NOX5, NOX inhibitor project, primary screen (AID 1161). Particulars: HEK293-NOX5, ionomycin, 45 min, higher = more signal.
Test [11] can be described thus: compound effects on lung adenocarcinoma cell viability – A549, calcein-AM fluorescence, 48 h, basal, profiling panel (AID 1162). Further: test concentration not given here. Particulars: higher = more signal.
Test [12] in a line: compound effects on differentiated 3T3-L1 adipocyte viability – cell-based, 3T3-L1 adipocytes, calcein-AM fluorescence, 48 h, basal, profiling panel (AID 1163). Further: test concentration not given here. Particulars: 3T3-L1 adipocytes viability, higher = more signal.
A short description of test [13]: compound effects on hepatocellular carcinoma cell viability – HepG2, calcein-AM fluorescence, 48 h, basal, profiling panel (AID 1164). Further: test concentration not given here. Particulars: higher = more signal.
Test [14] can be described thus: compound effects on multiple myeloma cell viability – MM1S, calcein-AM fluorescence, 48 h, basal, profiling panel (AID 1165).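 Further: viability of MM1S multiple myeloma cells under basal unstimulated conditions; test concentration not given here.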 Particulars: higher = more signal.
Test [15] is described as follows: calcein-AM signal in unstimulated myeloma cells – cell-based, calcein-AM fluorescence, 48 h, PK04 Diversity Set, profiling panel (AID 1166).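 Further: cells grown under basal conditions without added stimulus; test concentration not given here.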 Particulars: RPMI8226 myeloma viability, higher = more signal.
Test [16] is described as follows: JC-1 mitochondrial signal, unstimulated HepG2 cells – cell-based, JC-1 fluorescence, 24 h, 100 nL compound, profiling panel (AID 1167). Further: test concentration not given here. The note with it: HepG2 mitochondrial potential, higher = more signal.
A short description of test [17]: JC-1 mitochondrial signal, unstimulated adipocytes – cell-based, JC-1 fluorescence, 3T3-L1 adipocytes, 24 h, 100 nL compound, profiling panel (AID 1168). Further: test concentration not given here. Particulars: JC-1 mitochondrial fluorescence, higher = more signal, called active from +8 up or from −8 down.
Test [18] in a line: JC-1 mitochondrial signal, unstimulated myeloma cells – cell-based, JC-1 fluorescence, RPMI8226, 24 h, 100 nL compound, profiling panel (AID 1169). Further: test concentration not given here. The note with it: JC-1 mitochondrial potential fluorescence, higher = more signal.
Test [19] is described as follows: JC-1 mitochondrial signal, unstimulated MM1S myeloma – cell-based, JC-1 fluorescence, 24 h, 100 nL compound, profiling panel (AID 1170). Further: test concentration not given here. Particulars: MM1S mitochondrial potential, higher = more signal.
The nature of test [20]: resazurin metabolic signal in A549 cells – cell-based, resazurin fluorescence, 24 h, PK04 Diversity Set, profiling panel (AID 1171). Further: test concentration not given here. Particulars: A549 viability, higher = more signal, called active from +8 up or from −8 down. Background: Alamar Blue is a resazurin reagent that responds to reducing activity.

The structures appear in SMILES notation. Activity calls are given as the source filed them.

Among the data in PubChem BioAssay are z-score and composite z-score values, retold here.

NADPH oxidase 5 (Homo sapiens), sequence (Q96PH1 whole entry, looked up): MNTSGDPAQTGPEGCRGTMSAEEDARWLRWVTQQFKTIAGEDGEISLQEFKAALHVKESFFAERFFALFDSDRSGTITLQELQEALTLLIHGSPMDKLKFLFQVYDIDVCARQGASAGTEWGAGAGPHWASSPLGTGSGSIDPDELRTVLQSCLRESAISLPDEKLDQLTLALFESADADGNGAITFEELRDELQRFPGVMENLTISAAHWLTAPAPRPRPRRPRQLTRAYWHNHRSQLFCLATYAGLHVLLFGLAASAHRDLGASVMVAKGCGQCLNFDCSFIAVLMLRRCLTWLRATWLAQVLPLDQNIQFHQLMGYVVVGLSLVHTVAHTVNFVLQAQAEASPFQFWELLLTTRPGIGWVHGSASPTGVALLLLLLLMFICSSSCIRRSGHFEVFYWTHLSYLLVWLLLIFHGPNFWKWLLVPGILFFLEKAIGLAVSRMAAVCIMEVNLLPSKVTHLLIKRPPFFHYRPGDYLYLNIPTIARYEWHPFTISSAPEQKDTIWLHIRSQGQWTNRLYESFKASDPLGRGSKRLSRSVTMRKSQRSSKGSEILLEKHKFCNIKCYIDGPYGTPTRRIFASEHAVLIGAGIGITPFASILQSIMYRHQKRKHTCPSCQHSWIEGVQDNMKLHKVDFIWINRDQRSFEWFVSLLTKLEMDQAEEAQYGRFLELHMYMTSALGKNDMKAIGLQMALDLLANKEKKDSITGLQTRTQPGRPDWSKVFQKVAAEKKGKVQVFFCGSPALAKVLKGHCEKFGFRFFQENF
NADPH oxidase 4 (Homo sapiens), sequence (Q9NPH5 whole entry, looked up): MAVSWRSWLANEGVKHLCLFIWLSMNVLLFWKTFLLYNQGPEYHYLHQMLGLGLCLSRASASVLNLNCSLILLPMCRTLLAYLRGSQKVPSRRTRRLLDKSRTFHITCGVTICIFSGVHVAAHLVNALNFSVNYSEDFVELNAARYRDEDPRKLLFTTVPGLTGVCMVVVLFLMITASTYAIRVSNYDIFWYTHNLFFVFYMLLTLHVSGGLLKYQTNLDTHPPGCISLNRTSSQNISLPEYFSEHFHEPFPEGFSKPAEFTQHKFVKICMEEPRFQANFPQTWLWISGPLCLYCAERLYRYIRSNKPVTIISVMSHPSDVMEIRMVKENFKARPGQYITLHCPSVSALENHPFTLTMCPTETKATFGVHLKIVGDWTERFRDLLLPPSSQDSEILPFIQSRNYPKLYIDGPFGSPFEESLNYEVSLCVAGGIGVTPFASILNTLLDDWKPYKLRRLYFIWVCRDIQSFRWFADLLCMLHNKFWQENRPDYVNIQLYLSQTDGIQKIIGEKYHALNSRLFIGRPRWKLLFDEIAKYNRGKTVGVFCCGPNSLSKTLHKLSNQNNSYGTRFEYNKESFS
NADPH oxidase 2 (Homo sapiens), sequence (P04839 whole entry, looked up): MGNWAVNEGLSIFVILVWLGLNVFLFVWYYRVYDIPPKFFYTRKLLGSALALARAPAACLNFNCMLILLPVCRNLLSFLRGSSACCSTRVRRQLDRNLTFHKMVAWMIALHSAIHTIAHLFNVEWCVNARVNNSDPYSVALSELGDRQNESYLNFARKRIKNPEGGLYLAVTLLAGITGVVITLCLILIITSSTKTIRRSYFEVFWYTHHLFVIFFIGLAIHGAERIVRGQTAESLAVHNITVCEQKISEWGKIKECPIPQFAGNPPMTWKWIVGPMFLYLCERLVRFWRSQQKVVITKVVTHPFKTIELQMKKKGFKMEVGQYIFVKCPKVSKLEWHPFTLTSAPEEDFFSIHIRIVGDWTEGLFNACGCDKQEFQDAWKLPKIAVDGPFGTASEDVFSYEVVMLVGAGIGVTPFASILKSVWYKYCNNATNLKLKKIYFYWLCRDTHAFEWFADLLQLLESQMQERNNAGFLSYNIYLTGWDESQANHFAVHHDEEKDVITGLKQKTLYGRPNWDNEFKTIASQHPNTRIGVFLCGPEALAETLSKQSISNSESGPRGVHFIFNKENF

Consider `NC(=O)[C@@H]1[C@H]2C(=O)O[C@H](c3ccccc3)[C@H](c3ccccc3)N2[C@H](c2ccc(OCCO)cc2)[C@@]12C(=O)Nc1ccc(C#CCCO)cc12`, for which the z-score was 0.498 (inactive) in test [1]; 22.5 (active) in [3]; 4.8 (inactive) in test [4]; 2.59 (inactive) in [5]; 0.908 (inactive) in [6]; 0.229 in [7]. In addition, the z-score in [8] was 1.5 (inactive); in test [9], 1.15 (inactive); in test [10], 0.92; in [11], -0.0173; in test [12], -0.387; in [13], 1.17. The z-score in test [14] is -0.929; in test [15], 0.698; in test [16], -0.704; in test [17] it was -0.391 (inactive); in test [18], -0.323; in test [19], -0.939. Also, the z-score in test [20] is -0.65 (inactive). In test [2], this compound displayed a composite z-score of 0.0253.

In the case of `CC1CC/C=C\[C@H]2OC34C=CCN(C(C)(C)C)C(=O)[C@H]3N(C(CO)C(C)C)C(=O)[C@@H]4C2C(=O)O1` (stereo not given in full), the z-score in test [1] was -0.281 (inactive); in test [3] it was 0.462 (inactive); in test [4] it was 0.451 (inactive); in test [5] it was 0.44 (inactive); in test [6], 0.404 (inactive); in test [7], -0.248. Further, the z-score in test [8] was 1.31 (inactive); in test [9], -0.568 (inactive); in test [10], 2.34; in test [11], 0.0643; in [12] it was 0.385; in [13] it was -0.554. Besides, the z-score is 1.61 in [14]; 0.136 in [15]; -0.976 in [16]; -0.295 (inactive) in test [17]; -0.622 in test [18]; -0.516 in test [19]. Further, the z-score in test [20] is -0.266 (inactive). This compound also gave a composite z-score in test [2] of -0.142.

`CCCC=C(CCC)[C@@H](NS(=O)(=O)c1cccc2cccnc12)c1ccc(-c2ccccc2)cc1`: the z-score in test [1] was -1.37 (inactive); in [3], 0.012 (inactive); in test [4], 0.451 (inactive); in test [5] it was 1.24 (inactive); in [6], 0.913 (inactive); in test [7], 0.389. In addition, the z-score in [8] was -0.876 (inactive); in test [9], 1.59 (inactive); in test [10] it was 2.39; in [11] it was -0.97; in test [12] it was -0.411; in [13] it was -0.615. Further, the z-score in test [14] was -1.95; in test [15], -4.54; in test [16], -3.54; in test [17] it was -0.0229 (inactive); in test [18], -0.361; in test [19], -0.844. The z-score in test [20] was 0.864 (inactive). The composite z-score in test [2] is 0.396.

Turning to `CCOC(=O)C[C@H]1[C@H](OC(=O)c2ccc(-c3ccccc3)cc2)[C@@H](NC(=O)CC(C)C)c2cc(OCCCO)ccc2N1C(=O)c1ccccc1`, the z-score in test [1] was -0.674 (inactive); in test [3], 1.18 (inactive); in test [4] it was 0.389 (inactive); in test [5], -0.0732 (inactive); in test [6], 0.336 (inactive); in test [7] it was 0.574. Moreover, the z-score in test [8] is 0.403 (inactive); in test [9], -0.742 (inactive); in test [10], 1.74; in test [11], -0.426; in test [12], -0.257; in test [13], -0.0915. Further, the z-score in test [14] was -1.17; in [15], -0.672; in test [16] it was 1.32; in test [17], -0.679 (inactive); in test [18], 0.983; in test [19], 0.33. Further, the z-score in [20] was -0.719 (inactive). Also, the composite z-score in [2] came out at 0.113.

Turning to `C=C(COC)/C(=C/C[C@@H](OC(C)=O)c1ccc(CO)o1)c1cc(C(=O)OC)ccc1OC`, the z-score is 0.265 (inactive) in test [1]; 1.56 (inactive) in [3]; 0.362 (inactive) in test [4]; 0.389 (inactive) in test [5]; 0.0621 (inactive) in test [6]; 0.187 in test [7]. The z-score in test [8] was 0.184 (inactive); in test [9], -0.207 (inactive); in test [10], 0.13; in test [11], -0.109; in test [12], -0.461; in [13], 0.322. In addition, the z-score in test [14] is -0.425; in test [15], -0.0799; in [16], 0.0492; in test [17], 0.208 (inactive); in [18], -0.726; in test [19], -0.927. Moreover, the z-score in test [20] was 0.072 (inactive). For the same compound, the composite z-score in test [2] is 0.051.

With `COC(=O)[C@@]1(Cc2ccccc2CN=[N+]=[N-])N=C(c2ccc(OCCCO)cc2)O[C@H]1c1ccccc1CN=[N+]=[N-]`, the z-score in test [1] is -0.586 (inactive); in test [3], 21.8 (active); in [4] it was 7.79 (inactive); in test [5], 0.912 (inactive); in [6], 1.72 (inactive); in [7], 0.141. For the same compound, the z-score was -2.2 (inactive) in test [8]; -0.00368 (inactive) in test [9]; -2.01 in test [10]; -3.82 in test [11]; 0.522 in test [12]; -5.01 in test [13]. The z-score in [14] was -3.56; in test [15] it was -3.89; in test [16] it was -0.86; in test [17] it was -1.38 (inactive); in test [18], -1.07; in test [19] it was -2.09. The z-score in test [20] is -2.82 (inactive). The compound further yielded a composite z-score in test [2] of 0.0288.

On to `C=CCC(OC(C)=O)[C@@H]1[C@@H](N(Cc2cccc3ccccc23)C(=O)c2ccc(-c3ccccc3)cc2)c2cc(OCCCO)ccc2N1C(=O)c1ccc(-c2ccccc2)cc1` (stereo not given in full), for which the z-score is -0.883 (inactive) in [1]; 0.311 (inactive) in [3]; -1.06 (inactive) in test [4]; -0.942 (inactive) in test [5]; -0.454 (inactive) in test [6]; -0.0997 in test [7]. Further, the z-score is 0.582 (inactive) in test [8]; 0.688 (inactive) in test [9]; 0.296 in [10]; 0.512 in test [11]; 0.842 in [12]; 0.515 in test [13]. Moreover, the z-score was -0.484 in test [14]; 0.294 in test [15]; 0.78 in test [16]; -1.97 (inactive) in test [17]; 0.603 in test [18]; 0.0821 in test [19]. Moreover, the z-score in test [20] was 0.654 (inactive). The composite z-score in [2] was -0.06.

As for `CC(C)[Si]1(C(C)C)OCc2cc(-c3ccc(-c4ccc(Cl)c(Cl)c4)o3)nc(CCc3ccccc3)c21`, the z-score in test [1] is 0.785 (inactive); in [3], 1.58 (inactive); in test [4], -0.0088 (inactive); in [5], -0.263 (inactive); in [6] it was -1.01 (inactive); in [7], 0.353. The z-score is 0.69 (inactive) in [8]; 0.187 (inactive) in test [9]; -0.402 in test [10]; 0.305 in [11]; 0.405 in [12]; 0.165 in test [13]. Also, the z-score in [14] was -3.2; in [15], -4.26; in test [16] it was -2.07; in test [17], 0.945 (inactive); in test [18] it was -0.838; in [19], -1.72. Moreover, the z-score in test [20] was 1.4 (inactive). The composite z-score in test [2] is -0.239.

`COc1ccc([Si](C)(C)[C@@H]2[C@@H](CCn3cc([C@H](O)c4ccccc4)nn3)O[C@]3(C(=O)N(c4ccccc4)c4ccccc43)[C@H]2C)cc1`: the z-score in [1] was 0.424 (inactive); in test [3], 3.15 (inactive); in [4] it was -1.51 (inactive); in test [5], 3.03 (inactive); in [6], -1.63 (inactive); in [7] it was 0.751. The z-score in test [8] was -0.0239 (inactive); in [9], 0.276 (inactive); in test [10], 0.506; in [11], -0.985; in test [12], 1.98; in test [13] it was -2.22. Besides, the z-score was -1.18 in test [14]; -3.91 in test [15]; 1.63 in test [16]; 0.177 (inactive) in test [17]; -0.973 in [18]; -0.681 in test [19]. Besides, the z-score in [20] is -2.3 (inactive). For the same compound, the composite z-score in test [2] is -0.348.
